CSC inhib: blocks cancer stem cells; inhibition, % at 7.5 µM; AID 2717; cancer stem cell-like cells viability, luminescence; actives 1.1% (n = 300,000); in the data active means inhibition above about 75%; tested in HMLE shEcad cells
MPTP block: blocks calcium-induced mitochondrial swelling | isolated mouse mitochondria, Ca2+ swelling absorbance, 30 min | inhibition, % at 10 µM | actives 1.4% (n = 360,000);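 active means inhibition of 50% or more, scaled per plate between neutral and stimulator controls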
NR3A LBD binder: modulators (binders) of human NR3A ligand-binding domain. Tm shift relative to glycine control, % at 25 µM. NR3A LBD differential scanning fluorimetry, Tm shift; 0% = protein alone, 100% = glycine-bound protein. actives 2.5% (n = 340,000). AID 1259313;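 active means melting temperature shift of at least 10% of the positive control shift, at one fixed dose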
Gli-Sufu block: blocks Gli-Sufu signaling in a luciferase reporter; Sufu-KO-LIGHT fibroblasts, Gli luciferase reporter luminescence; inhibition, % at 5 µM; actives 0.74% (n = 340,000); AID 588413;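 active means inhibition above about 55%, limit read from the data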
Mdm2-MdmX inh: inhibitors of human Mdm2/MdmX interaction; SaOS-2 split-luciferase Mdm2/MdmX complementation, luminescence; AID 485346; inhibition, % at 8 µM; actives 3% (n = 330,000); O15151+Q00987;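 active means inhibition of at least 50% at 8 µM in the primary screen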
Target sequence (O15151 whole entry, looked up): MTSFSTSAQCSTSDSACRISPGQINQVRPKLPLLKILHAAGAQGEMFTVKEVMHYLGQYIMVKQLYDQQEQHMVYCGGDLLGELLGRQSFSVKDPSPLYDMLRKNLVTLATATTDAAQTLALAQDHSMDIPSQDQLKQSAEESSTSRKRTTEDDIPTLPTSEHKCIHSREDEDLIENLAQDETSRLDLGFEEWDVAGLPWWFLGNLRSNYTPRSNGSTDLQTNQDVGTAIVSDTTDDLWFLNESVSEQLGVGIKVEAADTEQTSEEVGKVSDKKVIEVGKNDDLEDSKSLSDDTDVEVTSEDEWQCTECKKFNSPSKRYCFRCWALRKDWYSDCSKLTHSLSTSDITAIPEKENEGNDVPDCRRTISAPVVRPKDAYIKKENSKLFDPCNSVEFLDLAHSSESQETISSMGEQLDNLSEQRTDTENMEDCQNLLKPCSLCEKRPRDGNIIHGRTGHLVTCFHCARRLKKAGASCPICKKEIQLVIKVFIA
Target sequence (Q00987 whole entry, looked up): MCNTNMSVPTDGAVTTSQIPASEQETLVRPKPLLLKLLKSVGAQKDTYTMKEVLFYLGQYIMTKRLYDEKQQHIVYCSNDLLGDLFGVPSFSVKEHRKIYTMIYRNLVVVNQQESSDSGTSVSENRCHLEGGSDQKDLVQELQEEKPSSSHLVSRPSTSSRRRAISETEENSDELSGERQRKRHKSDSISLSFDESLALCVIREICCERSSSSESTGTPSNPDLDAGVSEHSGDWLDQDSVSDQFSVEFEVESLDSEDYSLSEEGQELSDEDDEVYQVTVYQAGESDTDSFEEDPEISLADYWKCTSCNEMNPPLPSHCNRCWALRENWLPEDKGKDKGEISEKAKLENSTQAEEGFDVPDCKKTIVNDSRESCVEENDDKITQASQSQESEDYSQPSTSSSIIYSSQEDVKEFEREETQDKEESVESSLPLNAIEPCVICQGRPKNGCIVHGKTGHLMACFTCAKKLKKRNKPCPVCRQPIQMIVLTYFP
Beta cell apopt: blocks beta cell apoptosis; INS-1E cytokine-induced death, ATP luminescence, 48 h; percent of positive-control rescue, neutral wells zero; protection from apoptosis, % (concentration not given with the values); actives 0.8% (n = 300,000);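 active means Every replicate reaches about 75%, or at least half do and their mean reaches it too, limit read from the data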;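 further: higher means more ATP so stronger rescue from cytokine killing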
Each line names hits and unclear results; the compound was inactive in the other large screens. This is a sample that favours compounds with a hit; in the whole collection about 6.6% have one here.

COc1ccc(NC(=O)CN(C)C(=O)c2sc3ccccc3c2Cl)cc1	none (no result: Beta cell apopt)
O=C(c1cccc(Cl)c1)N(Cc1ccco1)C1CCS(=O)(=O)C1 (stereo unspecified)	none
CCN(C(=O)c1ccc2c(=O)n3c(nc2c1)CCCCC3)c1cc(OC)ccc1OC	none
CCOc1ccc(C(=O)Nc2ccc(NC(=O)c3ccccc3)c(C)c2)cc1[N+](=O)[O-]	NR3A LBD binder 17.9 (no result: CSC inhib, Beta cell apopt)
COc1ccc([N+](=O)[O-])cc1N(CC(=O)N(C)C)S(C)(=O)=O	none
Cc1nnc(N/N=C/c2c[nH]c3ccccc23)[nH]c1=O	NR3A LBD binder 25.0
C/C(CC(=O)Nc1ccc(C)c(Cl)c1)=N\NC(=O)c1ccccn1	none
Cc1nn(-c2ccccc2)c(N)c1Sc1ccc([N+](=O)[O-])cc1	none
Cc1ccc(N(CC(=O)Nc2ccccc2C(=O)N2CCOCC2)S(C)(=O)=O)cc1	NR3A LBD binder 13.1 (no result: CSC inhib)
CO[C@H]1O[C@H](C)[C@@H](O)C[C@H]1NC(=O)OCc1ccccc1	none
O=C(Nc1cccnc1)c1ccc(COCC(F)(F)F)cc1	NR3A LBD binder 10.5
CC(OC(=O)c1ccccc1NCCO)C(=O)NCC(=O)Nc1ccc(F)c(F)c1F (stereo unspecified)	none
Cc1ccc(-c2cc([C@H]3[C@@H]4C=CCC[C@@]4(C)C(=O)N3Cc3ccccc3)ccc2F)cc1	CSC inhib 111
O=S(=O)(c1ccc2nc(Nc3ccccc3)ccc2c1)N1CCCCC1	NR3A LBD binder 30, Beta cell apopt 103
COc1ccc(CCNC(=O)c2cc(S(=O)(=O)N3CCCCC3)ccc2Cl)cc1	NR3A LBD binder 15.5 (no result: CSC inhib, Beta cell apopt)
CCOC(=O)C1=C(c2ccccc2)NC(=O)NC1c1cc(Cl)c(O)c(OC)c1 (stereo unspecified)	none
CCOc1ccc(Cl)cc1-c1cc(C(=O)Nc2ccc(OC)cc2OC)[nH]n1	none (no result: CSC inhib, NR3A LBD binder, Gli-Sufu block, Mdm2-MdmX inh, Beta cell apopt)
COc1cccc(NC(=O)CN2CCC(NC(=O)c3ccccc3C)CC2)c1	none (no result: CSC inhib, NR3A LBD binder, Gli-Sufu block, Mdm2-MdmX inh, Beta cell apopt)
CN(C)c1ccc(NC(=O)Nc2ccc3snnc3c2)cc1	NR3A LBD binder 35.9
O=C(Nc1ccc(NC(=O)C2CC2)nc1)c1cccs1	none
COc1ccc(-c2coc3c(C(=O)NCc4ccc(F)c(F)c4)cccc23)c(C)c1	none (no result: CSC inhib, NR3A LBD binder, Gli-Sufu block, Mdm2-MdmX inh, Beta cell apopt)
CC(=NNC(=S)N1CCC1)c1ccccn1	Gli-Sufu block 89.1 (no result: CSC inhib, Mdm2-MdmX inh, Beta cell apopt)
O=C(Nc1ccc(C(=O)O)cc1)Nc1ccc([N+](=O)[O-])cc1	none (no result: Beta cell apopt)
O=C(Nc1ccc2oc(=O)ccc2c1)c1ccc(-c2cccc(Cl)c2)o1	NR3A LBD binder 28.6
O=C(COc1ccc(S(=O)(=O)N2CCOCC2)cc1)Nc1cccc([N+](=O)[O-])c1	NR3A LBD binder 19
COc1ccc(C2(c3ccc(OC)cc3)NC(=O)N(CC(=O)NCC(C)c3ccccc3)C2=O)cc1 (stereo unspecified)	NR3A LBD binder 25
Cc1ccc(/C=N/Nc2cn[nH]c(=O)n2)o1	none
O=C(OCCC12CC3CC(CC(C3)C1)C2)c1ccc(NCc2cc(O)ccc2O)cc1	NR3A LBD binder 27, Gli-Sufu block 82 (no result: CSC inhib, Mdm2-MdmX inh, Beta cell apopt)
Fc1ccccc1-c1nc(NCc2ccco2)c2ccccc2n1	none
COc1ccc(NC(=O)Nc2ccc3[nH]ccc3c2)cc1	NR3A LBD binder 34.8
COc1ccc2c(Cl)c(C(N)=O)sc2c1	NR3A LBD binder 34.0
CCc1cc(=O)oc2cc(C)cc(O)c12	none
O=C(NCC1CCCO1)c1cccc(S(=O)(=O)Nc2ccccc2Cl)c1 (stereo unspecified)	none (no result: CSC inhib, NR3A LBD binder, Gli-Sufu block, Mdm2-MdmX inh, Beta cell apopt)
Cc1ccc(S(=O)(=O)N2CCCCC2c2cccnc2)c(C)c1C (stereo unspecified)	Beta cell apopt 98
Cc1cccc(NC(=O)c2nc[nH]c2C(=O)NCCCCCNC(=O)OC(C)(C)C)c1	none
CCc1ccc(C(O)(c2ccccc2OC)C(CN2CCOCC2)c2ccccc2)cc1 (stereo unspecified)	none
CCC1(c2ccc(F)cc2)NC(=O)N(CC(=O)Nc2ccc(-c3nc4ccc(C)cc4s3)cc2)C1=O (stereo unspecified)	NR3A LBD binder 10.7, Beta cell apopt 91.9
c1ccc2nc(-c3nc4ccccc4[nH]3)ccc2c1	CSC inhib 76.1
Cc1onc(-c2c(F)cccc2Cl)c1C(=O)OCC(=O)c1c[nH]c2ccccc12	NR3A LBD binder 13
O=C(Nc1ccc(S(=O)(=O)N2CCOCC2)cc1)c1ccc(CN2CCc3ccccc3C2)cc1	Beta cell apopt 123 (no result: MPTP block)
Cc1noc(C)c1C(=O)N(CC(=O)Nc1ccc(Cl)c(C(F)(F)F)c1)Cc1ccco1	none
CCc1ccc2oc(C(=O)NCCc3ccc(S(N)(=O)=O)cc3)cc(=O)c2c1	NR3A LBD binder 14.9
CCCn1c(CCNc2nc(-c3ccc(Cl)c([N+](=O)[O-])c3)cs2)nc2cc(Cl)c(Cl)cc21	NR3A LBD binder 13
COc1ccc([C@H]2CC(=O)C[C@@H](CCn3cc(-c4ccncc4)nn3)O2)cc1	none (no result: CSC inhib, NR3A LBD binder, Gli-Sufu block, Mdm2-MdmX inh, Beta cell apopt)
COc1ccc(NS(=O)(=O)c2ccc(NC(=O)CCNS(=O)(=O)c3ccc(C)cc3)cc2)cc1	NR3A LBD binder 10
COc1ccc(-c2cn(CCc3c[nH]c4ccccc34)nn2)cc1	CSC inhib 96.2, NR3A LBD binder 19.4
NNC(=O)c1ccc(-c2cccc([N+](=O)[O-])c2)o1	none
O=c1[nH]c(-c2ccccc2)cs1	NR3A LBD binder 11.5
COc1ccc(N2CCN(C(=O)COC(=O)CCOc3ccc(C)cc3)CC2)cc1	none
CCCNC(=O)c1c(N)n(-c2cccc(OC)c2)c2nc3ccccc3nc12	Beta cell apopt 103.6
CCc1ccc(O)c(-c2cc(C(=O)Nc3cccnc3)[nH]n2)c1	NR3A LBD binder 19.6
Cc1sc2nc(SCC(=O)N(C)c3ccccc3)n(C)c(=O)c2c1C	none
CCOC(=O)C1=CCN(S(=O)(=O)c2ccccc2[N+](=O)[O-])C1c1ccc(C)cc1 (stereo unspecified)	none (no result: CSC inhib, NR3A LBD binder, Gli-Sufu block, Mdm2-MdmX inh, Beta cell apopt)
CCOc1ccc(C(=O)NC(=S)N(Cc2ccccc2)Cc2ccccc2)cc1	none (no result: Mdm2-MdmX inh)
CC(=O)Nc1ccc(SC[C@H](C)CN2CC[C@H](C(C)(C)C)CCC2=O)cc1	CSC inhib 102
CCCC(=O)Nc1ccc2nc(SCC(=O)Nc3ccc(N4CCOCC4)c(Cl)c3)sc2c1	none
CC(C)Nc1nc(Cl)nc(NCCOc2ccccc2)n1	none
O=S(=O)(Oc1ccc(C(=S)N2CCOCC2)cc1)c1ccc(Cl)cc1	none
O=C(CCS(=O)(=O)c1ccc(F)cc1)Nc1nnc(-c2cccs2)o1	none (no result: Beta cell apopt)
CC(=O)N/N=C/c1ccccc1OCCOc1cccc(C)c1	none
COC(=O)CN1C(=S)N(c2ccc(Cl)cc2)C(=O)C1CC(=O)Nc1ccc(Cl)cc1 (stereo unspecified)	NR3A LBD binder 20.4
CCCCN=C(NNc1ccc(Br)cc1)C(=O)OCC	CSC inhib 136.0
O=C(NN=Cc1ccc2c(c1)OCO2)c1ccccc1	none (no result: CSC inhib, Mdm2-MdmX inh, Beta cell apopt)
c1ccc(C2(Cn3ccc4ccccc43)OCCO2)cc1	Beta cell apopt 114
Cc1nc2cc(NC(=O)c3ccc([N+](=O)[O-])s3)ccc2s1	NR3A LBD binder 24
O=C(Cc1ccc(Cl)cc1Cl)OCC(=O)N1CCCCC1	none
S=c1nc2[nH]c3ccccc3c2n[nH]1	NR3A LBD binder 20 (no result: CSC inhib, Mdm2-MdmX inh, Beta cell apopt)
Cc1ccc(C2=NNC(c3cccc(F)c3)S2)cc1 (stereo unspecified)	none
O=[N+]([O-])c1ccc(/C=N/N/C(=N/c2ccccn2)c2ccccn2)cc1	none
CCc1nnc(NC(=O)c2ccc(COc3cccc(C)c3)o2)s1	none (no result: CSC inhib)
C/C(=N\OC(=O)c1cccc(C)c1)c1sc(-c2ccccc2)nc1C	NR3A LBD binder 18.2

Compound activity deposited in PubChem by several laboratories.
